NPR1 antag – antagonists of human natriuretic peptide receptor Npr1. P16066. HEK293 hNpr1 GloSensor cGMP, ANP-stimulated luminescence. actives 1.6% (n = 76,000). AID 1347048. Potency, µM (top dose mostly 46.3 µM), for inactives: at the highest dose activity change, negative = inhibition, most hits filed as inhibitors; calls by dose curve; also: nearly all actives have a fitted effect of over 60% in size
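Compound pre-incubated 30 min at room temperature on GloSensor-loaded HEK293 cells stably carrying hNpr1 and the pGS-40F cGMP biosensor. Stimulation uses hNppA at 0.1 nM final; luminescence is taken at baseline and 20 min post-agonist.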
FLuc inh – inhibitors of firefly (Photinus pyralis) luciferase. purified P. pyralis luciferase, luminescence, biochemical. actives 2.5% (n = 76,000). Potency, µM (titrated, usually from 115 µM), actives largely listed as inhibitors. P08659; also: nearly all actives have a fitted effect of over 65% in size
Target sequence (P08659 whole entry, looked up): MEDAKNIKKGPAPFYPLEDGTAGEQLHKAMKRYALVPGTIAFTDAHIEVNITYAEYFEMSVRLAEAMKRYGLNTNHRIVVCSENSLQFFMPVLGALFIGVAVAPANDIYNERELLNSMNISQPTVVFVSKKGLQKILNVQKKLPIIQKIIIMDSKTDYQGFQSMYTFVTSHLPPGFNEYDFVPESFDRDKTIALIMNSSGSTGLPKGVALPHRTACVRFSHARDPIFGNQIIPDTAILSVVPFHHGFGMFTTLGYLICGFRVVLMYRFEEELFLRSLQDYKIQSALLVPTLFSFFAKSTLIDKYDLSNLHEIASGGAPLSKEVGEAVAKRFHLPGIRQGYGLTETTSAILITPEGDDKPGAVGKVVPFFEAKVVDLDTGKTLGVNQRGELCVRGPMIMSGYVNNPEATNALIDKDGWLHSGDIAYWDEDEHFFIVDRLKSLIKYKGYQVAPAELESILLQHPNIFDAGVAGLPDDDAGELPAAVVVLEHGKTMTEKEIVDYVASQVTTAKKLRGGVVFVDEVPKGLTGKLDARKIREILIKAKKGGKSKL
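Purified P. pyralis luciferase (10nM final) in 50mM Tris acetate pH 7.5, 10mM Mg acetate, 0.01% Tween-20, 0.05% BSA with 10uM D-luciferin and 10uM ATP. Compounds titrated qHTS. Luminescence imaged on CCD.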
HEK cytotox – HEK 293 cell cytotoxicity; actives 6.6% (n = 94,000); Potency, µM (doses to about 115 µM), for inactives: top-dose activity change, negative = cytotoxicity, actives largely listed as inhibitors; HEK 293 viability, ATP luminescence (CellTiter-Glo), 48-72 h; also: nearly all actives have a fitted effect of over 60% in size
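HEK 293 cells at 250 cells/well were exposed to compounds by pintool transfer for 48 or 72 hr at 37 degree Celsius, 5% CO2. Viability was read as ATP-coupled luminescence with CellTiter-Glo after 10 min at room temperature.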
NIH3T3 tox – cytotoxic compounds in NIH 3T3 cells; NIH 3T3 viability, CellTiter-Glo ATP luminescence, 48-72 h; Potency, µM (doses to about 96.7 µM), for inactives: top-dose activity change, negative = cytotoxicity, hits mostly inhibitors; actives 4.3% (n = 94,000); AID 1345082; also: nearly all actives have a fitted effect of over 55% in size
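Viability of NIH 3T3 cells after 48 or 72 hr compound treatment at 37 °C was assessed by CellTiter-Glo, with luminescence imaged following a 10 min room-temperature step.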
An asterisk follows results filed as active; i = inactive; ? = inconclusive; / = not tested or not shown; [ ] = remark or other dose. This is a sample that favours compounds with a hit; in the whole collection about 11% have one here. Unless noted, calls follow the shape of the dose curve; as a rule, active = well fitted curve in the direction sought with a large enough effect; inconclusive = small, poorly fitted or top-dose-only effect, or another doubt; inactive = no such curve, though single readings can be large; an effect the other way counts as inactive or inconclusive. % is scaled to controls: 0 for no effect and ±100 for the full control effect; potency is read from the fitted curve at half-maximal effect.

SMILES	NPR1 antag	FLuc inh	HEK cytotox	NIH3T3 tox
COc1cccc(CC(=O)N2CCN(C(=O)c3nnn4c3COC(c3ccccc3)C4)CC2)c1 (stereo not given)	-13.7%	i	-8.0%	-2.4%
CC(NC(=O)c1ccc(Cn2ccn3nc4c(c3c2=O)CCCC4)cc1)c1ccccc1 (stereo not given)	-14.9%	i	?	?
Cc1nn(-c2ccccc2)c2c1C(C(C)C)N(C1CCN(C(=O)Nc3ccccc3)C1)C2=O (stereo not given)	/	/	-11.8%	?
CC(=O)N1CCc2c(c3ccccc3n2C)C1	-17.1%	i	-1.2%	-13.5%
COc1cccc(CN2Cc3nc(-c4cc5ccccc5o4)ccc3OCC2=O)c1	-14.8%[70.6 µM]	i	79.4µM*	?
O=C(NCCc1ccc(Cl)cc1)c1nc2cccnc2n(Cc2ccccc2)c1=O	/	/	89.1µM*	?
Cc1cc(F)ccc1OCC(=O)c1ccc2c(c1)N(C(C)C(=O)N1CCCCC1)C(=O)CO2 (stereo not given)	-4.0%	?	50.1µM*	?
CNC(=O)c1cc(C2CC2)nc2onc(C3CCN(C(=O)c4ccc(F)cc4)CC3)c12	/	/	-13.6%	?
COc1ccc(-c2cc(N3CCCC(NC(=O)c4ccc(C)c(F)c4)C3)n[nH]2)cc1 (stereo not given)	-17.6%	i	?	?
COc1cc(CN(C)C(=O)c2c(C)noc2-c2cccc(F)c2)cc(OC)c1OC	1.3%	i	44.7µM*	?
O=C(NCC1CC1)c1ccc2nccn2c1	/	/	i	0.8%[174 µM]
O=C(NC[C@H]1OC[C@@H](NC2CCOCC2)[C@@H]1O)c1ccccc1	3.6%[70.6 µM]	i	1.6%[172 µM]	-17.5%[174 µM]
OC[C@@H]1CNC[C@H]1C1CCN(Cc2ccc(F)c(Br)c2)CC1	7.1%	i	?	35.5µM*
COCCCNC(=O)C1CCCN(c2nccc(Nc3ccccc3OC)n2)C1 (stereo not given)	/	/	-14.8%	-37.5%
COc1ccccc1-c1cc(C(=O)NCCc2ccc(F)cc2)nn2cccc12	/	/	35.5µM*	?
O=C(NCc1ccc(F)cc1)C1CCN(c2cc(C(F)(F)F)ncn2)CC1	?	i	?	?
O=C(CCc1cccnc1)N1CC(CNc2ccccc2)C2(C1)CN(c1ccccc1)C2 (stereo not given)	-13.8%[70.6 µM]	i	?	?
O=C(COc1ccc(-c2nnc3n2CCCC3)cc1)Nc1cccc(F)c1	-7.3%	i	-15.6%	-25.8%
CC1=NS(=O)(=O)N(C)C=C1C(=O)OCc1nc(-c2ccc3c(c2)OCO3)no1	11.2µM*	?	-10.1%	-6.4%
COc1ccc(C(=O)NC2CCCN(c3cc(-c4ccccc4)[nH]n3)C2)cc1F (stereo not given)	-25.9%	?	?	15.8µM*
COC(=O)[C@@H]1Cc2c([nH]c3ccccc23)[C@H]2C[C@@H](NCCCn3ccnc3)C[C@@H](c3ccc(F)cc3)N21	-2.0%	i	25.1µM*	25.1µM*
Cc1ccccc1CN1Cc2nc(-c3ccccc3)ccc2OCC1=O	-5.9%[70.6 µM]	i	89.1µM*	?
NC(=O)c1cccc(-c2ncc3c(n2)OCCN(c2ccccc2)C3=O)c1	0.6%[70.6 µM]	44.7µM*	?	?
O=C(O)c1ccc([S+](=O)([O-])N2CC(COc3ccccc3)C3(CN(c4ccccc4)C3)C2)cc1 (stereo not given)	-13.5%	i	-32.2%	31.6µM*
COc1ccccc1Nc1ccnc(N2CCCC(C(=O)NCCCc3ccccc3)C2)n1 (stereo not given)	/	/	50.1µM*	?
SMILES	NPR1 antag	FLuc inh	HEK cytotox	NIH3T3 tox
Cc1ccc(Nc2ccnc(N3CCCC(C(=O)NCCc4ccccc4)C3)n2)cc1 (stereo not given)	/	/	?	28.2µM*
CC1=C[C@@H](CN2CCN(c3ccccn3)CC2)[C@H](C(C)C)C[C@H]1Cc1nnc(-c2ccccc2)o1	-27.9%	i	39.8µM*	?
Cc1noc(C)c1-c1cc2cc(CO)oc2c(NCc2ccc3c(c2)OCO3)n1	-5.4%[70.6 µM]	i	?	?
COCCNc1cc(-c2cccc(C(F)(F)F)c2)nc2c(C)noc12	-0.2%[70.6 µM]	i	89.1µM*	?
COc1ccc(-c2nccc3c(=O)cc(N4CCN(C)CC4)oc23)cn1	-0.8%[70.6 µM]	i	i	?
CC(=O)Nc1cccc(-c2cnc3n[nH]c(-c4ccc(F)cc4C)c3n2)c1	-30.4%[70.6 µM]	i	20µM*	25.1µM*
Cn1cccc1CN1CCC2(COc3ccccc3C(=O)N2)C1 (stereo not given)	-1.8%[70.6 µM]	i	?	?
COc1cc(C(=O)NC2CCCN(c3cc(-c4ccccc4)[nH]n3)C2)cc(OC)c1OC (stereo not given)	-9.8%	35.5µM*	?	?
COc1ccc(F)cc1-c1ccc(CN2CCC(NC(=O)c3ccccn3)C2)cc1 (stereo not given)	/	/	?	44.7µM*
O=C(NCc1ccccc1Cl)C1CN(C2CCCC2)C(=O)N1 (stereo not given)	/	/	-22.0%[172 µM]	?
CCc1cc(=O)n(CC(=O)Nc2cc(OC)c(OC)c(OC)c2)c(-c2ccccc2)n1	?	i	44.7µM*	?
COc1ccccc1-n1c(=O)c(C(=O)N2CCN(C(=O)C(C)(C)C)CC2)nc2cccnc21	/	/	-4.3%	2.4%
CN(CC[C@H]1CN(C(=O)c2ccnc(Cl)c2)CC[C@H]1CC(=O)O)c1ccccc1	-0.9%[70.6 µM]	i	-5.7%[172 µM]	28.2µM*
CC(C)NC(=O)N1CCC(C(=O)N2CCCC(c3nc4ncccc4[nH]3)C2)CC1 (stereo not given)	/	/	0.7%	-6.5%
O=C(c1cc2cc(F)ccc2[nH]1)N1CCC(CO)(CCCc2ccccc2)CC1	-14.9%	i	?	?
O=C(CCc1ccccc1)Nc1cnc(-c2cccnc2)nc1	-14.8%	i	?	-1.6%
Cc1ccc(OCC(=O)NCC23CCCC=C2NC(=O)CC3)cc1 (stereo not given)	/	/	-18.6%	-24.1%
COc1ccc(-c2cc(N3CCCN(C(=O)C4(c5ccc(OC)cc5)CC4)CC3)n[nH]2)cc1	?	i	44.7µM*	?
O=C(Cc1ccc(F)cc1)N1CCC2(C1)C(=O)N(CCc1ccccc1)c1ccccc12 (stereo not given)	15.6%	i	44.7µM*	?
O=C(NCc1cccc(C(F)(F)F)c1)C1CCCN(Cc2cccc(-c3ccc(F)cc3F)c2)C1 (stereo not given)	/	/	35.5µM*	?
COc1ccccc1-c1cccc(CN2CCC(NC(=O)c3ccccc3C)CC2)c1	/	/	44.7µM*	?
CCN1Cc2cc(OC)ccc2N(C(C)=O)CCC1=O	/	/	-9.8%	?
COc1cccc(CN2Cc3nc(-c4cc(Cl)ccc4OC)ccc3OCC2=O)c1	-0.6%[70.6 µM]	i	100µM*	?
Cc1ccc(C2Cn3nnc(C(=O)N4CCC(C(=O)NCc5cccc(Cl)c5)CC4)c3CO2)cc1 (stereo not given)	-7.1%	22.4µM*	-16.4%	-21.8%
O=C(c1ccc(Cl)nc1)N1CCN(CCn2nc3n(c2=O)CCCC3)CC1	/	/	0.1%	i

Screening results from PubChem.
